Experiment: PSAC antagonists in infected red cells, primary screen, cell-based, P. falciparum Indochina, OD700, 18 h (AID 1157)
Details: P. falciparum Indochina infected erythrocytes, osmotic lysis OD700, 18 h; higher = more signal, called active from +8 up or from −8 down

z-score, inactive:
C=CCOC(=O)[C@@H]1[C@H]2C(=O)O[C@H](c3ccccc3)[C@H](c3ccccc3)N2[C@H](c2ccc(OCCOC(=O)[C@@H]3C[C@@H]4C(=O)NCC(=O)N4[C@@H]3c3cccc(OCCO)c3)cc2)[C@@]12C(=O)Nc1ccc(I)cc12 0.572, C#CCN(C(/C=C/c1ccccc1)CO)C(C(=O)O)c1ccccc1 (configuration not stated) -2.09, COC(=O)[C@@]1(Cc2ccc(F)cc2)[C@H]2c3cc(C(=O)N4CCCC4)n(Cc4cccc5ccccc45)c3C[C@H]2CN1C(=O)c1ccccc1 0.863, CC(C)CNC(=O)[C@@H]1c2ccccc2C(=O)N(Cc2cc(C(F)(F)F)cc(C(F)(F)F)c2)[C@H]1c1ccc(CO)cc1 0.379, COc1cc2c(cc1OC)CN(C(=O)[C@@H]1[C@H]3C(=O)O[C@H](c4ccccc4)[C@H](c4ccccc4)N3[C@H](c3ccccc3OCCO)[C@@]13C(=O)Nc1ccc(C#CCNC(N)=O)cc13)CC2 -2.15, COC(=O)c1ccc(C(O)C2C=CC3C(=O)N(c4ccccc4)C(=O)C3N2Nc2ccc(C#N)cc2)o1 (configuration not stated) 0.975, CC(=O)NCCCC[C@@H]1NC(=O)[C@@H]2C[C@H](C(=O)NCCCCCCNC(=O)CS)[C@H](c3ccc(O)cc3)N2C1=O 0.0805, O=c1cccc(C=Cc2ccccc2)o1 0.931, COc1ccc([Si](C)(C)[C@@H]2[C@@H](CC(=O)N3CCC[C@H]3CO)O[C@]3(C(=O)N(C)c4c(Br)cc(C)cc43)[C@H]2C)cc1 0.768, CC(C)N1C(=O)[C@@]2(c3ccc([N+](=O)[O-])cc3)CC(=O)N(CC34CC5CC(CC(C5)C3)C4)[C@@H]2c2ccc(CO)cc21 0.131, COC(=O)[C@@]1(Cc2ccccc2)N=C(c2ccc(OCCCO)cc2)O[C@H]1c1ccccc1N=[N+]=[N-] 5.76, N#Cc1ccc(NN2C(C(O)c3ccc([N+](=O)[O-])cc3)C=CC3C(=O)N(c4ccccc4)C(=O)C32)cc1 (configuration not stated) 1.49, [N-]=[N+]=Nc1ccccc1[C@@H]1OC(c2ccc(OCCCO)cc2)=N[C@]1(CCS(=O)(=O)c1ccccc1)C(=O)N1CCOCC1 6.38, O=C(O)[C@H]1C[C@H]2C(=O)NCC(=O)N2[C@H]1c1ccc(O)cc1 0.276, O=c1cccc(CCc2ccccc2)o1 0.339, CCN(CC)c1ccc(N2CC=CC34O[C@@H]5C=CCCOC(=O)C5[C@H]3C(=O)N(CCCCCO)[C@@H]4C2=O)cc1 (some centres not stated) 0.352, COCCCNC(=O)[C@@]1(c2ccc([N+](=O)[O-])cc2)CC(=O)N(CC23CC4CC(CC(C4)C2)C3)[C@@H]1c1ccc(CO)cc1 0.888, [N-]=[N+]=NCc1ccccc1C[C@]1(C(=O)NCC(O)CO)N=C(c2ccc(OCCCO)cc2)O[C@H]1c1ccccc1N=[N+]=[N-] (some centres not stated) 3.93, [N-]=[N+]=NCc1ccccc1[C@@H]1OC(c2ccc(OCCCO)cc2)=N[C@]1(Cc1ccccc1N=[N+]=[N-])C(=O)NCc1ccccc1 1.33, O=C1OCC=C[C@H]2OC34C=CCN(c5ccc(Cl)cc5)C(=O)[C@H]3N(CCCCCCO)C(=O)[C@@H]4[C@@H]12 (some centres not stated) 0.476, CC(C)C[C@@H]1NC(=O)[C@H]2C[C@@H](C(=O)NCCCCCNC(=O)CS)[C@@H](c3cccc(OCCO)c3)N2C1=O 0.327, COC(=O)[C@@]1(Cc2ccccc2)[C@H]2c3cc(C(=O)N4CCCC4)n(Cc4ccc(C)o4)c3C[C@H]2CN1C(=O)c1ccccc1 0.52, O=C1c2ccccc2[C@@]2(Cc3ccccc3N(Cc3ccccc3)C2=O)[C@H](c2ccc(CO)cc2)N1C1CCCCC1 0.327, COc1ccccc1CN1C(=O)c2ccccc2[C@@H](C(=O)NCCN2CCOCC2)[C@@H]1c1ccc(CO)cc1 0.695, COc1cccc(C(=O)O[C@H]2CC[C@]3(C)C4=C(CCC3C2(C)C)[C@]2(C)CC[C@H]([C@H](C)CCCC(C)C)[C@@]2(C)CC4)c1 (some centres not stated) -1.63, C[C@H]1NC(=O)[C@H](Cc2ccccc2)NC(=O)[C@@]23C(=O)N[C@@H](Cc4ccccc4)C2[C@H](C)[C@@]2(C)O[C@H]2C3/C=C/C/C=C\CNC1=O (some centres not stated) 0.501, CS(=O)(=O)CCOC(=O)C1=CC(CCCO)=CC(c2cccs2)N(Cc2cc3c(cc2Br)OCO3)C=C1C(=O)OCCS(C)(=O)=O (configuration not stated) 0.479

— PubChem BioAssay
